# Measurements published in ChEMBL document CHEMBL4649982, “Selective targeting of Bromodomains of the Bromodomain-PHD Fingers family impairs osteoclast differentiation” (ACS Chem Biol, 2017).
# Values joined by “and” are separate entries in the source; they are usually repeats but may differ in a detail not shown here. Equal values may be shown once.
# Experiments:
# [1] = biological target: Bromodomain-containing protein 4 (Homo sapiens) (UniProt O60885); details: Compound concentration 10.0 uM, Protein concentration 2.0 uM
# [2] = biological target: T1, Transcription intermediary factor 1-alpha (Homo sapiens) (UniProt O15164); details: Compound concentration 10.0 uM, Protein concentration 2.0 uM
# T1 sequence (whole entry): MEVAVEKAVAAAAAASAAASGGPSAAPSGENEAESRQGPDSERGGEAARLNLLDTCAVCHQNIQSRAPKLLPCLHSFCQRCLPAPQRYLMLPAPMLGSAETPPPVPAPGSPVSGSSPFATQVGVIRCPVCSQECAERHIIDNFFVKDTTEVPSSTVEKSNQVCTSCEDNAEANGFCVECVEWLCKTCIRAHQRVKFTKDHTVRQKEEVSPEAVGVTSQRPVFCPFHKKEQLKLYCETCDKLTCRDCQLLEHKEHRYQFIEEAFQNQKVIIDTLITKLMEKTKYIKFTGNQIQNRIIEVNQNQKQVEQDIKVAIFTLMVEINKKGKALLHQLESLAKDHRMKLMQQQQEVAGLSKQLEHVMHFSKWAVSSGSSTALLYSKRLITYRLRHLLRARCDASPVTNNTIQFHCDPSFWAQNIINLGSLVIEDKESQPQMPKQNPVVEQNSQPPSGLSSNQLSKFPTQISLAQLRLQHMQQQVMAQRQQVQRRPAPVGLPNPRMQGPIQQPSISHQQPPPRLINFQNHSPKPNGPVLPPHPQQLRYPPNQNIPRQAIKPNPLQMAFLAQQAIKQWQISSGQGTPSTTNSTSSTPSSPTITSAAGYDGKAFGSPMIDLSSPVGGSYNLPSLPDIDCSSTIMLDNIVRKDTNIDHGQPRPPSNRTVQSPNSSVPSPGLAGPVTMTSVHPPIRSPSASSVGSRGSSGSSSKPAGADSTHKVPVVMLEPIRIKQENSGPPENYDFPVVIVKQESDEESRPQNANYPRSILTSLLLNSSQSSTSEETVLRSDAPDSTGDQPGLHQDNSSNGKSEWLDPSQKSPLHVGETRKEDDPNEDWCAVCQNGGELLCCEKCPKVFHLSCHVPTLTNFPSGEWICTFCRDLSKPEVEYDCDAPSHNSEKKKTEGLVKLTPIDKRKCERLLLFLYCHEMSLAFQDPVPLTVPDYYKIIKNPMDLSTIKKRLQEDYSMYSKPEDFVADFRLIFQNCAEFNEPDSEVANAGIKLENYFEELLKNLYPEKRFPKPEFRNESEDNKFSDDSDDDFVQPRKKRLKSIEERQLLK
smiles,measurement,setting,value
COc1cc2c(cc1NS(=O)(=O)c1ccc(Br)cc1C)n(C)c(=O)n2C,ΔTm,[1],1.42 °C and 2.26 °C
same,ΔTm,[2],2.87 °C
